Inconclusive results are not listed. The source made the active and inactive calls. Unless noted, calls come from the whole dose curve; as a rule, active = well fitted inhibition curve with a large enough effect; inconclusive = small, poorly fitted or top-dose-only effect; inactive = flat fitted curve, though single readings scatter.
Experiments:
[1] = qHTS drug screen for cell cycle checkpoint inhibitors in PARPi-resistant BRCA-mutant ovarian cancer cell lines. (AID 1963452; calls by dose curve); conditions: PEO1/OlaR viability, CellTiter-Glo luminescence, 96 h, stronger effect = lower value
How it was run: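 PEO1, PEO4 and PEO1/OlaR ovarian cancer cells, 600 per well, exposed 96 h at 37C to a dilution series. Viability read by CellTiter-Glo luminescence, normalized to DMSO and empty wells; activity summarized as Z-AUC.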

[2] = qHTS for identification of novel therapeutic agents for treatment of microphthalmiaassociated transcription factor (MiT) renal cell carcinoma (RCC) (AID 1963991; calls by dose curve; note: potency is the fitted concentration of half-maximal effect;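 for z-score: curves scaled with 100% = DMSO viability and 0% = empty wells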); conditions: CellTiter-Glo, 48 h; for z-score: stronger effect = lower value; for Potency: active = Z-AUC below -0.8 in all three lines
How it was run: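 UOK109/UOK124/UOK145 (TFE3 fusions, three partners); 500 cells/well; MIPE v4.0, 1912 cpds, 11 conc.; 48 h, 37 C; CellTiter-Glo, 15 min RT; lum. Norm.: DMSO 100%, empty 0%.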

[3] = qHTS profiling for inhibitors of Plasmodium falciparum proliferation (AID 504749); note: potency is the fitted concentration of half-maximal effect;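 for activity, negative = inhibition: 0% = DMSO vehicle and full inhibition = artemisinin control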; for all read-outs here: nearly all actives have a fitted effect of over 60% in size; conditions: P. falciparum in erythrocytes, SYBR Green DNA, 72 h; for activity, negative = inhibition: at 28.7 µM (top of the series)
How it was run: (§1)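 In a 72 h erythrocytic culture (37 C, humidified, 5% CO2) at 2.5% hematocrit and 0.3% starting parasitemia, compounds were tested; SYBR Green I in detergent lysis buffer stained parasite DNA overnight.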

[4] = system: 3D7; assay: as above; conditions: P. falciparum in erythrocytes, SYBR Green DNA, 72 h; series mostly up to 28.7 µM
How it was run: as §1

[5] = system: 7G8; assay: as above; conditions: P. falciparum in erythrocytes, SYBR Green DNA, 72 h; series mostly up to 28.7 µM
How it was run: as §1

[6] = system: AA1029; assay: as above; conditions: P. falciparum in erythrocytes, SYBR Green DNA, 72 h; series mostly up to 28.7 µM
How it was run: as §1

[7] = system: AS120; assay: as above; conditions: P. falciparum in erythrocytes, SYBR Green DNA, 72 h; series mostly up to 28.7 µM
How it was run: as §1

[8] = system: ATS189; assay: as above; conditions: P. falciparum in erythrocytes, SYBR Green DNA, 72 h; series mostly up to 28.7 µM
How it was run: as §1

[9] = system: ATS95; assay: as above; conditions: P. falciparum in erythrocytes, SYBR Green DNA, 72 h; series mostly up to 28.7 µM
How it was run: as §1

[10] = system: C2A; assay: as above; conditions: P. falciparum in erythrocytes, SYBR Green DNA, 72 h; series mostly up to 28.7 µM
How it was run: as §1

[11] = system: CP185; assay: as above; conditions: P. falciparum in erythrocytes, SYBR Green DNA, 72 h; series mostly up to 28.7 µM
How it was run: as §1

[12] = system: CP191; assay: as above; conditions: P. falciparum in erythrocytes, SYBR Green DNA, 72 h; series mostly up to 28.7 µM
How it was run: as §1

[13] = measured here: PEO1 parental Z-AUC
[14] = TFE3-RCC UOK109 viability, measured here: UOK109 Z-AUC
[15] = TFE3-RCC viability, measured here: UOK124 Z-AUC
[16] = TFE3-RCC viability, measured here: UOK145 Z-AUC

## O=C(O)C1=CC(O)C(O)[C@H](O)C1 (stereo partly drawn)
[1]
  Z-AUC: 1.17 (inactive)
[1]; [13]
  Z-AUC: 1.52
[1]; measured here: PEO4 Z-AUC
  Z-AUC: 1.23
[2]; [14]
  z-score: 1.04
[2]; [15]
  z-score: 0.866
[2]; [16]
  z-score: 0.319

## CNC1[C@H](O)C(O[C@@H]2C(O)C(O[C@H]3O[C@H]([C@@H](C)NC)CC[C@H]3N)[C@@H](N)C[C@H]2N)OC[C@]1(C)O (stereo partly drawn)
[2]; [14]
  z-score: 0.654
[2]; [15]
  z-score: 0.386
[2]; [16]
  z-score: 0.886

## COc1cccc(OC)c1-c1cc(C(=O)NC2(C(=O)O)C3CC4CC(C3)CC2C4)nn1-c1ccnc2cc(Cl)ccc12 (stereo not drawn)
[1]
  Z-AUC: 1.24 (inactive)
[1]; [13]
  Z-AUC: 0.986
[1]; measured here: PEO4 Z-AUC
  Z-AUC: 1.12
[2]; [14]
  z-score: 1.18
[2]; [15]
  z-score: 0.441
[2]; [16]
  z-score: 0.707

## O=C(NCCCCN1CCOCC1)c1cc2ccccc2o1
[1]
  Z-AUC: 1.41 (inactive)
[1]; [13]
  Z-AUC: 1.22
[1]; measured here: PEO4 Z-AUC
  Z-AUC: 1.23
[2]; [14]
  z-score: 0.969
[2]; [15]
  z-score: 0.64
[2]; [16]
  z-score: 0.273

## C[C@@H]1CCO[C@H]2Cn3cc(C(=O)NCc4ccc(F)cc4F)c(=O)c(O)c3C(=O)N12
[2]; [14]
  z-score: 0.807
[2]; [15]
  z-score: 0.941
[2]; [16]
  z-score: 1.66

## Nc1ccc(-c2ccc3ncc4ccc(=O)n(-c5cccc(C(F)(F)F)c5)c4c3c2)cn1
[1]
  Z-AUC: -1.37 (inactive)
[1]; [13]
  Z-AUC: -2.21
[1]; measured here: PEO4 Z-AUC
  Z-AUC: -1.55
[2]; TFE3-RCC UOK109 viability
  Potency: 3.32 µM (active)
[2]; [14]
  z-score: -2.43
[2]; [15]
  z-score: -4.62
[2]; [16]
  z-score: -4.33

## COc1nc(C)cnc1NS(=O)(=O)c1cccnc1-c1ccc(-c2nnco2)cc1
[1]
  Z-AUC: 1.25 (inactive)
[1]; [13]
  Z-AUC: 1.67
[1]; measured here: PEO4 Z-AUC
  Z-AUC: 1.16
[2]; [14]
  z-score: 1.22
[2]; [15]
  z-score: 0.956
[2]; [16]
  z-score: 0.662

## COc1cc2c(cc1OC)CC(=O)N(CCCN(C)C[C@H]1Cc3cc(OC)c(OC)cc31)CC2
[1]
  Z-AUC: 0.967 (inactive)
[1]; [13]
  Z-AUC: 0.523
[1]; measured here: PEO4 Z-AUC
  Z-AUC: 0.443
[3]; parasite line A
  activity, negative = inhibition: -2.12% (inactive)
[3]; parasite line B
  activity, negative = inhibition: -3.25% (inactive)
[4]
  Potency: inactive
[5]
  Potency: 11.2 µM (active)
[6]
  Potency: inactive
[7]
  Potency: inactive
[8]
  Potency: inactive
[9]
  Potency: inactive
[10]
  Potency: inactive
[11]
  outcome: inactive
[12]
  outcome: inactive

## N#Cc1c(N(CC(=O)O)CC(=O)O)sc(C(=O)O)c1CC(=O)O
[1]
  Z-AUC: 0.439 (inactive)
[1]; [13]
  Z-AUC: 0.76
[1]; measured here: PEO4 Z-AUC
  Z-AUC: 0.481
[2]; [14]
  z-score: 0.286
[2]; [15]
  z-score: 0.354
[2]; [16]
  z-score: 0.00458
[3]; parasite line A
  activity, negative = inhibition: 12.6% (inactive)
[3]; parasite line B
  activity, negative = inhibition: 0.836% (inactive)
[4]
  Potency: inactive
[5]
  Potency: inactive
[6]
  Potency: inactive
[7]
  Potency: inactive
[8]
  Potency: inactive
[9]
  Potency: inactive
[10]
  Potency: inactive
[11]
  outcome: inactive
[12]
  outcome: inactive

## N#CC(c1ccc(Cl)cc1)c1c(Cl)cc(-n2ncc(=O)[nH]c2=O)cc1Cl (stereo not drawn)
[1]
  Z-AUC: -0.392 (inactive)
[1]; [13]
  Z-AUC: -1.19
[1]; measured here: PEO4 Z-AUC
  Z-AUC: -1.22
[3]; parasite line A
  activity, negative = inhibition: -9.47% (inactive)
[3]; parasite line B
  activity, negative = inhibition: -1.8% (inactive)
[4]
  Potency: inactive
[6]
  Potency: inactive
[7]
  Potency: inactive
[8]
  Potency: inactive
[9]
  Potency: inactive
[10]
  Potency: inactive
[11]
  outcome: inactive
[12]
  outcome: inactive

## C=CC[N+]1([C@H]2C[C@H]3[C@@H]4CC[C@H]5C[C@H](O)[C@@H](N6CCOCC6)C[C@]5(C)[C@@H]4CC[C@]3(C)[C@H]2OC(C)=O)CCCC1
[2]; [14]
  z-score: 0.798
[2]; [15]
  z-score: 0.675
[2]; [16]
  z-score: 0.368

## CCC(=O)N1CCN(c2ccc(-n3c(=O)ccc4cnc5ccc(-c6cnc7ccccc7c6)cc5c43)cc2C(F)(F)F)CC1
[1]
  Z-AUC: -1.59 (inactive)
[1]; [13]
  Z-AUC: -1.67
[1]; measured here: PEO4 Z-AUC
  Z-AUC: -1.97
[2]; TFE3-RCC UOK109 viability
  Potency: 0.0209 µM (active)
[2]; [14]
  z-score: -1.38
[2]; [15]
  z-score: -1.23
[2]; [16]
  z-score: -1.82

## COc1c(C)c2c(c(O)c1CC=C(C)CCC(=O)OCCN1CCOCC1)C(=O)OC2
[3]; parasite line A
  Potency: 7.94 µM (active)
[3]; parasite line B
  Potency: 10 µM (active)
